Source: PubChem (Broad Institute)
Shh pathway inh = blocks Sonic Hedgehog signaling | 22,000 tested, 2.1% active | inhibition, % (concentration not given with the values) | Shh-LIGHT2 Gli-luciferase reporter, 30 h;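 active means mean inhibition across valid replicates above about 65%, limit read from the data; inconclusive means mean under the limit, yet half or more replicates past it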;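 further: pathway switched on by Shh-conditioned medium diluted 1 in 25 in low serum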
NOMO-1 viab = STK33 inhibitor candidate reducing NOMO-1 cell viability; inhibition, % (test concentration not listed); NOMO-1 AML viability, CellTiter-Glo luminescence, 72 h; 37,000 tested, 7.5% active; AID 2330; in the data active means inhibition above about 80%; inconclusive means no clear call, values can overlap the other calls
PD-1 reverse act = reversal of PD-1 mediated T-cell inhibition. primary human CD4 T cells, PD-L1 beads, CellTiter-Glo 96 h. activation, % (no concentration beside the values). 29,000 tested, under 10 active. AID 2316; call rule not given here;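 further: 0% = median vehicle wells and 100% = positive control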
MITF inhib = inhibitors of MITF | 37,000 tested, 0.28% active | TRPM1 promoter luciferase, luminescence, 24 h | inhibition, % (no concentration beside the values) | AID 2240; in the data active means inhibition above about 85%; inconclusive means no clear call, values can overlap the other calls; inactive means below about 68%;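 further: human melanocyte line stably carrying TRPM1 promoter luciferase reporter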
YB-1 expr inh = YB-1 expression inhibition | U2OS, qRT-PCR YB-1 vs CDIP delta delta Cp, 16 h; active compounds read high; zero = DMSO, each unit about twofold | delta delta Cp (YB-1 minus CDIP) (concentration not given with the values) | 30,000 tested, 0.37% active | AID 434959;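 active means delta delta Cp rounded down to an integer at or above 3, about 3 SD of DMSO wells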;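 further: higher means less YB-1 transcript or more CDIP transcript relative to DMSO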
* = called active by the depositor; ? = inconclusive; · = not tested or not shown. The list is not random: actives were taken first. Their share in the collection is about 7.4%.

SMILES	Shh pathway inh	NOMO-1 viab	PD-1 reverse act	MITF inhib	YB-1 expr inh
C[C@H](CO)N1C[C@H](C)[C@H](CN(C)Cc2ccc(C(F)(F)F)cc2)Oc2c(NC(=O)c3nc4ccccc4s3)cccc2C1=O	-1.6	95.6*	-7.2	35.3	0.118
Cc1ccc(C(=O)CSc2ncnc3sc4c(c23)CCC4)cc1C	·	19.6	-1.5	-21.8	·
CSc1nc2ccccc2c(=O)n1C	-4.6	11.0	-0.2	-29.1	0.16
C[C@H]1CN([C@@H](C)CO)C(=O)c2cc(NC(=O)NC3CCCCC3)ccc2O[C@@H]1CN(C)Cc1ccc(-c2ccccc2)cc1	·	37.6	-0.5	-0.3	-0.711
COc1ccc(C)cc1CN1CCC(CNC(=O)Nc2cc(Cl)ccc2C)CC1	·	121.8*	-12.4	24.4	·
CC(C(=O)Nc1cccc(Cl)c1)N(c1ccc(Cl)cc1)S(C)(=O)=O (configuration not stated)	·	34.0	-6.6	22.8	·
O=C(NCCc1nc2ccccc2[nH]1)c1ccc(-c2ccccc2)cc1	·	31.3	0.4	27.7	·
Cc1ccc(S(=O)(=O)Nc2ccc3c(c2)C(=O)N([C@H](C)CO)C[C@H](C)[C@H](CN(C)Cc2ccc(C(=O)O)cc2)OCCCC[C@@H](C)O3)cc1	·	1.7	1.5	-1.0	0.644
O=S(=O)(Nc1ccc(O)c(Sc2nc3ccccc3s2)c1)c1cccc2cccnc12	·	3.7	-0.9	49.5	·
C[C@H]1CN([C@@H](C)CO)C(=O)Cc2cc(NC(=O)Nc3cccc4ccccc34)ccc2O[C@H]1CN(C)Cc1ccc(Cl)c(Cl)c1	-36.9	88.1*	-1.3	3.2	0.106
C[C@@H]1CN([C@H](C)CO)C(=O)Cc2cc(NC(=O)Nc3ccc(F)cc3)ccc2O[C@H]1CN(C)Cc1ccc(Oc2ccccc2)cc1	-2.6	123.3*	-1.8	5.5	0.0779
COc1cc(NC(=O)CCC(=O)O)ccc1NC(C)=O	·	-5.4	0.9	12.4	·
CCn1c(SCC(=O)N2c3ccccc3Sc3ccccc32)nnc1-c1cc(OC)cc(OC)c1	·	10.7	·	13.4	·
FC(F)(F)C1=Nc2ccccc2N(c2ccc(Cl)c(Cl)c2)C1	-10.4	63.2	-7.2	7.0	-0.145
C[C@@H]1CN([C@H](C)CO)C(=O)Cc2cc(NC(=O)Nc3ccccc3)ccc2O[C@H]1CN(C)CC1CCCCC1	-26.5	?	2.0	-7.5	0.0626
O=C(Nc1cc2c(ccc3ccccc32)oc1=O)c1ccccc1	-20.2	14.8	-0.3	26.5	3.29*
COc1ccc(Cl)cc1Nc1nc(N)nc(-c2oc3ccccc3c2C)n1	·	11.8	0.0	-6.0	·
Cc1ccc(NC(=O)CSc2nc(-c3cccs3)cc(C(F)(F)F)n2)c([N+](=O)[O-])c1	·	107.0*	-0.3	21.1	·
COc1ccccc1COc1ccc2c3c(c(=O)oc2c1C)CCCCC3	·	86.8*	1.0	-56.8	0.0361
C[C@@H]1CN([C@@H](C)CO)C(=O)c2cccc(NC(=O)c3ccc(-c4nccs4)cc3)c2O[C@@H]1CN(C)Cc1ccccc1	39.4	14.1	-1.4	-6.6	0.277
C[C@H](CO)N1C[C@H](C)[C@H](CN(C)Cc2ccc(Oc3ccccc3)cc2)Oc2ccc(NC(=O)Nc3ccc(C(F)(F)F)cc3)cc2CC1=O	-45.8	119.3*	-4.3	5.8	0.358
COc1cc(O)c(CC=C(C)C)cc1C(=O)/C=C/c1ccc(O)c(CC=C(C)C)c1	-6.2	85.9*	-1.5	2.1	-0.233
N#CSCC(=O)C12CC3CC(CC(C3)C1)C2	·	112.8*	-7.1	46.8	-0.689
COC(=O)Nc1nc2ccc(C(=O)c3ccccc3)cc2[nH]1	41.7	109.6*	·	29.7	-0.596
O=C(CN1CC(=O)Oc2ccccc21)Nc1ccc(O)cc1	27.5	111.1*	-4.2	-9.7	0.185
SMILES	Shh pathway inh	NOMO-1 viab	PD-1 reverse act	MITF inhib	YB-1 expr inh
CC(C)(C)c1ccc(OCC(O)Cn2cnc3ccccc32)cc1 (configuration not stated)	·	93.1*	·	29.8	·
Oc1ccc2ccccc2c1C1Nc2ccccc2-n2cccc21 (configuration not stated)	2.3	58.5	-4.0	36.2	-0.58
C[C@@H]1CN([C@H](C)CO)C(=O)c2cccc(NC(=O)Nc3ccc(F)cc3)c2O[C@@H]1CN(C)Cc1ccccc1	30.9	9.4	0.5	-9.7	-0.266
OC(COCc1ccccc1)Cn1c2ccccc2c2ccccc21 (configuration not stated)	11.3	88.7*	-2.5	4.9	-0.0487
COC(=O)c1cc(OC)c(OC)cc1NC(=O)COc1ccc2ccccc2c1Br	·	-16.9	-0.3	-5.8	·
C[C@@H]1CN([C@H](C)CO)C(=O)c2cc(NC(=O)C3CC3)ccc2O[C@H]1CN(C)C(=O)NC1CCCCC1	-11.2	19.0	0.4	-1.8	-0.0206
COC(=O)c1ccccc1NC(=O)CN(c1ccc(I)cc1)S(C)(=O)=O	·	16.3	1.2	-12.9	·
COC(=O)C[C@H]1C(C)(C)C(=O)[C@@H]2C[C@@]3(O)C4=CC(=O)O[C@@H](c5ccoc5)[C@]4(C)CCC3[C@@]1(C)C2=O (some centres not stated)	85.5*	104.2*	·	-50.8	0.119
COc1cc(O)c(C(C)=O)c(OC)c1	-52.7	22.7	·	-25.5	-0.0592
C[C@H]1CN([C@@H](C)CO)C(=O)c2cccc(NC(=O)C3CCCCC3)c2O[C@@H]1CN(C)Cc1ccc(Cl)c(Cl)c1	38.4	91.1*	0.7	8.9	-0.287
C[C@@H]1CN([C@@H](C)CO)C(=O)c2cccc(NC(=O)Nc3ccc(C(F)(F)F)cc3)c2O[C@@H]1CN(C)Cc1ccc2c(c1)OCO2	8.1	105.7*	-2.3	-1.8	0.335
Cc1cc(C(=O)Nc2cccc3c2O[C@H](CN(C)Cc2ccc(Oc4ccccc4)cc2)[C@H](C)CN([C@@H](C)CO)C3=O)n(C)n1	-19.9	2.5	0.8	-15.8	-0.368
C[C@@H]1CN([C@@H](C)CO)C(=O)c2cccc(NC(=O)Nc3ccc4c(c3)OCO4)c2O[C@H]1CN(C)Cc1ccc(C(F)(F)F)cc1	-26.5	108.7*	-6.0	50.1	0.177
C[C@@H]1CN([C@@H](C)CO)C(=O)c2cccc(NC(=O)CCCCCC(=O)Nc3ccccc3N)c2O[C@H]1CN(C)Cc1ccc(Oc2ccccc2)cc1	·	141.4*	-4.4	64.2	-0.274
CCCCC/C=C\C/C=C\C/C=C\C/C=C\CCCCCC(=O)O	-10.0	19.2	·	-6.1	-0.0624
C=C[C@]1(C)C[C@H](O)[C@H]2C(=C)C(=O)O[C@@H]2[C@H]1C(=C)CO	-9.8	53.0	-1.3	-0.2	0.562
Cc1cc(Br)ccc1NCc1ccc2c(c1)OCO2	-35.2	42.5	0.3	-68.0	-0.997
Cc1cc(N(CC(=O)Nc2ccc(F)c(Cl)c2)S(C)(=O)=O)ccc1Br	·	92.8*	-7.9	46.9	·
COc1ccc(S(=O)(=O)N(C)C[C@@H]2Oc3ccc(NC(=O)Nc4ccc5c(c4)OCO5)cc3CC(=O)N([C@H](C)CO)C[C@H]2C)cc1	-44.2	-12.3	·	0.2	-0.0129
